Measured values published in PubChem BioAssay (NCI).
About 79,000 compounds went through this panel and 15% of them were active in at least one assay; those are over-represented in the sample as a whole. A number with no mark means an inactive call. Calls of active or inactive are those of the source. No stated cut-off is given here; in the data, active means growth inhibition above about 70%; inactive means the rest. Where a SMILES comes first, the peptide text is derived from it. The star is where a group is joined. X7 = Clc1c(Cl)c(Cl)c(O*)c(Cl)c1Cl; Boc = CC(C)(C)OC(=O)*; OBn = c1ccc(CO*)cc1; Bn = c1ccc(C*)cc1

Assays:
[1] = NCI Yeast Anticancer Drug Screen. Data for the rad50 strain (AID 155);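 further: 0% = growth of vehicle-only cultures of the same strain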; settings: S. cerevisiae rad50 strain growth inhibition, hits give high values
In short: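 Yeast carrying a defined DNA repair defect were exposed to test compounds, and growth was compared with vehicle-treated controls to give percent inhibition.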

[2] = NCI Yeast Anticancer Drug Screen. Data for the mec2-1 strain (AID 157); settings: S. cerevisiae mec2-1 strain, hits give high values
In short: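 Vehicle-treated cultures served as reference for growth inhibition of compound-exposed mec2-1 yeast.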

[3] = NCI Yeast Anticancer Drug Screen. Data for the sgs1 mgt1 strain (AID 161);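 further: 0% = growth of cultures given vehicle only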; settings: S. cerevisiae sgs1 mgt1 strain, hits give high values
In short: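 Mutant yeast exposed to compound; growth scored against vehicle-only wells.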

[4] = NCI Yeast Anticancer Drug Screen. Data for the cln2 rad14 strain (AID 165);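 further: 0% = growth equal to vehicle treated cultures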; settings: S. cerevisiae cln2 rad14 strain, hits give high values
In short: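 Each compound was tested on cln2 rad14 yeast. Inhibition of growth was calculated against vehicle-exposed controls.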

[5] = NCI Yeast Anticancer Drug Screen. Data for the bub3 strain (AID 167); settings: S. cerevisiae bub3 mutant strain, hits give high values
In short: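 Compounds were applied to a genetically altered yeast strain carrying a cell-cycle control defect. Growth inhibition was scored against vehicle-treated controls.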

[6] = NCI Yeast Anticancer Drug Screen. Data for the mlh1 rad18 strain (AID 175); settings: S. cerevisiae mlh1 rad18 strain growth inhibition, hits give high values
In short: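 Vehicle-treated cultures served as the reference for growth inhibition in a yeast strain carrying DNA damage repair alterations exposed to each compound.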

[7] = at 5.0 µM (retest, dose inferred, filed as 0.5)
[8] = at 50.0 µM (retest, dose inferred, filed as 5.0)

Structure (SMILES)	growth inhibition [1, 7]	growth inhibition [1, 8]	growth inhibition ([1]; at 50.0 µM)	growth inhibition [2, 7]	growth inhibition [2, 8]	growth inhibition ([2]; at 50.0 µM)	growth inhibition [3, 7]	growth inhibition [3, 8]	growth inhibition ([3]; at 50.0 µM)	growth inhibition [4, 7]	growth inhibition [4, 8]	growth inhibition ([4]; at 50.0 µM)	growth inhibition [5, 7]	growth inhibition [5, 8]	growth inhibition ([5]; at 50.0 µM)	growth inhibition [6, 7]	growth inhibition [6, 8]	growth inhibition ([6]; at 50.0 µM)
COC(=O)n1c(C[P+](c2ccccc2)(c2ccccc2)c2ccccc2)cc2ccccc21	89% (active)	100% (active)	99.2% (active)	90% (active)	100% (active)	99.6% (active)	79% (active)	99% (active)	99.5% (active)	91% (active)	99% (active)	98.1% (active)	95% (active)	100% (active)	99.4% (active)	90% (active)	99% (active)	99% (active)
CC(=O)c1c(-c2ccco2)c(C#N)c(=S)n(C2OC(CO)C(O)C(O)C2O)c1-c1ccccc1 (stereo not drawn)	-9%	12%	32.9%	-4%	17%	49.6%	0%	44%	58.5%	14%	28%	35.2%	8%	20%	50.8%	-25%	45%	62.6%
Nc1ncnc2c1c(-c1ccc(Cl)cc1)cn2-c1ccccc1	21%	62%	51.2%	11%	52%	30.1%	42%	82% (active)	85.2% (active)	2%	35%	45%	13%	65%	48.7%	13%	76% (active)	26.7%
c1ccc2c(c1)oc1cc3ccncc3cc12	43%	96% (active)	96.8% (active)	11%	86% (active)	86.3% (active)	3%	83% (active)	94.8% (active)	9%	89% (active)	92% (active)	24%	94% (active)	96% (active)	14%	92% (active)	95.2% (active)
CN(C)CC/[N+]([O-])=C(/c1ccccc1)C12CC3CC(CC(C3)C1)C2	-6%	6%	-16.6%	-1%	-1%	1.8%	14%	31%	16.9%	7%	-1%	17.1%	1%	3%	-1.9%	9%	25%	70.6% (active)
CC(C)CC(NC(=O)C(CCC(=O)OCc1ccccc1)NC(=O)OC(C)(C)C)C(=O)NC(COCc1ccccc1)C(=O)NC(Cc1ccccc1)C(=O)Oc1c(Cl)c(Cl)c(Cl)c(Cl)c1Cl (stereo not drawn) (Boc-E(OBn)LS(Bn)F-X7; configuration not given here)	39%	58%	80.5% (active)	36%	56%	84.8% (active)	38%	80% (active)	82.8% (active)	26%	53%	85.3% (active)	34%	84% (active)	78% (active)	42%	76% (active)	79.6% (active)
